# From PubChem BioAssay
# KinaseGlo FLuc: Kinase-Glo luciferase inhibition (counter-screen). AID 1379. Q27757. Kinase-Glo luciferase, ATP luminescence, 8 min. 0.28% of 200,000 active. Potency, µM (doses to about 38.3 µM), hits mostly inhibitors; note: nearly all actives have a fitted effect of over 60% in size
#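 Light output from Kinase-Glo luciferase with luciferin and 10 uM ATP in 50 mM imidazole pH 7.2, KCl, MgCl2, Tween 20, BSA; compound pin-delivered, 8-min ambient incubation, then luminescence read.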
# Rab9 prom act: activators of Rab9 promoter. 2.8% of 320,000 active. Huh7 Rab9 promoter-luciferase reporter, luminescence, 24 h. AID 485297. Potency, µM (top dose mostly 9.22 µM), actives largely listed as activators; note: nearly all actives have a fitted effect of over 60% in size
#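 Stable Rab9-luc Huh7, 1500 cells/well, 2 h settle; cmpd in DMSO, 24 h, 37 °C/5% CO2; luciferase reagent 10 min RT; luminescence.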
# FLuc counter: firefly luciferase modulation, counter-screen for miR-21 project. AID 588342. Potency, µM (top dose mostly 57.5 µM), hits mostly inhibitors. 6.9% of 360,000 active. purified FLuc, Km substrates, luminescence inhibition; note: nearly all actives have a fitted effect of over 55% in size
# Target sequence (P08659 whole entry, looked up): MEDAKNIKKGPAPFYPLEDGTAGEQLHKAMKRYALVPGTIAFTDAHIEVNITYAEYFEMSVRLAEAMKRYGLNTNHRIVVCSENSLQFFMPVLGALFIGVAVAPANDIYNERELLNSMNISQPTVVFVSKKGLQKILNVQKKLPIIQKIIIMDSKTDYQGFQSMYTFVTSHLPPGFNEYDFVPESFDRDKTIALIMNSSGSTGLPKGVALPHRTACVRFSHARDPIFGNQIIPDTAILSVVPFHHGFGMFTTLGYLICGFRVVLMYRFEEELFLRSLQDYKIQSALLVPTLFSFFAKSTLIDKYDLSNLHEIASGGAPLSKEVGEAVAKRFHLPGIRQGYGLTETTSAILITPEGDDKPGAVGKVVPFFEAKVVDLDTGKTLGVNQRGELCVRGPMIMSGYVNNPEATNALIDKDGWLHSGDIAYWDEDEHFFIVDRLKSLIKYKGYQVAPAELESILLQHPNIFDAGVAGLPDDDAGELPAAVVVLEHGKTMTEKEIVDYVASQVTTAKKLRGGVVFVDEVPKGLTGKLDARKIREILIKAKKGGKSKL
#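 Purified P. pyralis luciferase (10nM final) with 10uM D-luciferin and 10uM ATP (Km levels) in 50mM Tris acetate pH 7.5, 10mM Mg acetate, 0.01% Tween-20, 0.05% BSA; qHTS 6-point titration, ~60 µM downward; luminescence read.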
# NPC1 promoter act: activators of NPC1 promoter; Huh7 NPC1 promoter luciferase reporter, 24 h; Potency, µM (titrated, usually from 9.22 µM), usual class: activators; 2.4% of 320,000 active; AID 485313; note: nearly all actives have a fitted effect of over 60% in size
#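 Huh7 cells stably carrying NPC1 promoter–luciferase, plated in Opti-MEM with 10% FBS for 2 h, were exposed to compound in DMSO for 24 h at 37 °C; luciferase reagent was added for 10 min and luminescence read.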
# SMN2 splice up: SMN2 splice variant enhancement; AID 1458; 2.8% of 210,000 active; HEK293 SMN2-luciferase splicing reporter, luminescence, 30-36 h; Potency, µM (highest dose often 46.1 µM), actives largely listed as activators; note: nearly all actives have a fitted effect of over 55% in size
#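 qHTS luciferase splicing reporter: luminescence rises when SMN2 exon 7 is included in transfected HEK293 cells. Compound exposure lasted 30-36 h at 37C, with 4.5 mM final sodium butyrate as control, followed by a ONE-Glo read.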
# ELG1 genotox: inducers of genotoxicity in HEK293T ELG1-luciferase cells; Potency, µM (series often up to 46 µM), hits mostly activators; HEK293T ELG1-luciferase reporter, luminescence, 16 h; 1.3% of 330,000 active; note: nearly all actives have a fitted effect of over 60% in size
#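 ELG1-luciferase HEK293T cells, 2,000/well; compound pinned in; 16 hr, 37 °C, 5% CO2; ONE-Glo, 30 min RT; luminescence on CCD imager.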
# A number is an active result; n = inactive; u = inconclusive; x = not tested or not shown; [ ] = dose if it differs, or a comment. The list is not random: actives were taken first. Their share in the collection is about 7.5%. Calls come from the whole dose curve; as a rule, active = well fitted curve in the direction sought with a large enough effect; inconclusive = small, poorly fitted or top-dose-only effect, or another doubt; inactive = no such curve, though single readings can be large; an effect the other way counts as inactive or inconclusive.
SMILES,KinaseGlo FLuc,Rab9 prom act,FLuc counter,NPC1 promoter act,SMN2 splice up,ELG1 genotox
c1ccc(-c2nc3cc4ccccc4cc3[nH]2)nc1,11µM,0.63µM,0.11µM,0.63µM,0.45µM,0.23µM
CCc1ccc(/C=C2\SC(=S)N(CCCC(=O)Nc3ccccn3)C2=O)cc1,n,n,15.1µM,n,n,n
C/C(=N/NC(=O)c1ccco1)c1cccnc1,n,n,n,n,n,n
CC1=NN(C(N)=S)C(=O)C1N=Nc1ccc(Br)cc1 (stereo not given),x,3.5µM,6µM,2.2µM,x,9.2µM
COc1ccc(-c2noc(CCC(=O)N3CCN(c4cccc(Cl)c4)CC3)n2)cc1,x,x,x,x,x,n
C/C(=N\Nc1ncc(Cl)cc1Cl)c1ccccn1,u,n,0.17µM,n,n,u
CNC(=O)COc1coc(CN2CCN(c3ccc(OC)cc3)CC2)cc1=O,x,n,n,n,x,n
Nc1c(-c2ccc(Cl)cc2)cnn1-c1cccc([N+](=O)[O-])c1,n,u,15µM,n,n,n
COc1ccccc1C1CC(=O)Oc2ccc(C(C)(C)C)cc21 (stereo not given),n,x,x,x,x,n
CCN1CCN(Cc2ccc(NC(=O)c3cc(NC(=O)c4cnn(-c5ccccc5)c4N)cc(OC)c3)cc2C(F)(F)F)CC1,x,n,17µM,n,x,n
COc1cc2nc(Nc3ccc(C)c(C)c3)nc(N)c2cc1OC,x,n,u,n,n,n
Cc1cc(-c2ccc(C)c(S(=O)(=O)Nc3cc(C)on3)c2)on1,x,n,n,n,x,n
CC(=O)Nc1ccc(N/C=C/C(=O)c2ccc(C)o2)cc1,n,u,8.5µM,4µM,n,u
CC(=O)N1CCC2(CCCN(c3cccc(-c4ccccc4)c3)C2)CC1,n,x,x,x,n,x
CCOc1ccccc1Nc1nnc(SCC(=O)N(C)C2CCS(=O)(=O)C2)s1 (stereo not given),x,x,x,x,x,n
O=C(NCCNC(=O)c1cc(Cl)ccc1Cl)c1ccccn1,x,n,n,n,x,n
CCN(CC)C(=O)Cn1cc(C(=O)C(=O)Nc2ccc3c(c2)OCCO3)c2ccccc21,x,u,3.4µM,n,x,n
O=C(OCc1nnc(-c2ccc([N+](=O)[O-])cc2)o1)c1ccc(F)c(S(=O)(=O)N2CCOCC2)c1,x,n,n,n,x,n
O=C(Nc1cccnc1)c1ccc(Cl)c(Cl)c1,x,n,u,n,x,n
COc1ccc(-c2cc(C(=O)NCC3CCCO3)on2)cc1OC (stereo not given),x,n,n,n,x,n
COCc1nnc(NC(=O)c2sc3ccccc3c2Cl)s1,n,u,5.36µM,u,n,u
COC(=O)c1cc(-c2ccc(C)cc2)n[nH]1,n,u,23.9µM,n,x,u
O=c1oc2ccccc2c(O)c1/C=N/c1ccccn1,u,n,11µM,n,n,n
CCOC(=O)c1ccc(NC(=O)CCc2c(C)nc3c(c(C)nn3C(C)(C)C)c2C)cc1,x,x,n,x,n,x
Cc1nc2oc3ccc(Cl)cc3c(=O)c2cc1C(=O)O,x,u,24µM,u,x,n
SMILES,KinaseGlo FLuc,Rab9 prom act,FLuc counter,NPC1 promoter act,SMN2 splice up,ELG1 genotox
O=[N+]([O-])c1ncccc1OCc1ccc(Cl)c(Cl)c1,x,u,24µM,u,x,18µM
CCOc1ccc(NC(=O)Nc2cc(-c3ccccc3)sc2C(=O)OC)cc1,n,n,u,n,n,n
Clc1ccc(-c2ccc(C=Nc3ccc(N4CCOCC4)cc3)o2)c(Cl)c1,n,n,n,n,n,n
CCCNC(=O)COC(=O)c1cc(-c2ccc(OC)cc2)nc2ccccc12,n,n,u,n,n,n
COc1cc(/C=C/c2cc(C(=O)O)c3ccccc3n2)ccc1OC(F)F,x,3.2µM,0.43µM,3.2µM,x,n
Cc1ccc(C(=O)Nc2cccc(C(=O)O)c2)cc1S(=O)(=O)N1CCCC1,x,x,0.0953µM,x,11.2µM,x
O=C(c1cccc(F)c1)N1CCc2ccccc21,n,n,n,n,n,n
O=C(Nc1nc2ccccc2[nH]1)c1ccccc1[N+](=O)[O-],n,n,u,u,13µM,n
O=C(NCCCNC(=O)c1ccc(-c2cccc(Cl)c2)o1)c1cnccn1,x,n,n,n,x,n
COc1ccccc1NC(=O)COC(=O)c1ccc2ccccc2n1,x,x,x,x,x,n
Nc1[nH]n(-c2ccccc2)c(=O)c1N=Nc1ccc2ncsc2c1,x,n,19µM,n,x,n
CN(C)c1ccc(C(C(=O)NC2CCCCC2)N(Cc2ccco2)C(=O)c2snc(C(N)=O)c2N)cc1 (stereo not given),x,n,n,n,x,n
CCOc1ccc(/C=N/NC(=O)c2cc3c(OC)cc(OC)cc3[nH]2)cc1OC,x,n,15µM,n,x,n
COc1ccc(Br)cc1CNC(=O)c1cc2n(n1)CCCN(Cc1ccc(C)cc1)C2=O,x,x,n,x,x,x
Cc1ccc(NC(=O)CSc2ccccc2NC(=O)c2ccccc2Cl)cc1Cl,n,n,n,n,n,n
CCC(Sc1nnnn1C)C(=O)Nc1ccc(C(C)=O)cc1 (stereo not given),n,u,u,n,u,18.4µM
O=C(COC(=O)c1cccs1)c1ccccc1,n,3.98µM,0.849µM,u,n,n
Fc1ccc(/C=N/Nc2ccccn2)cc1,n,3.5µM,11µM,n,n,u
COCCNc1c(-c2ccc(OC)cc2)nc2ccc(Cl)cn12,n,u,11µM,n,n,n
COc1ccc(/C=N/NC(=O)c2ccc(-n3cnnn3)cc2)cc1,x,n,11µM,n,x,n
O=C(c1cc(-c2ccc(Br)cc2)nc2ccccc12)N1CCC1,x,n,17µM,n,x,n
C/C(N)=C(/C#N)C(=O)CSc1nnc(Nc2ccccc2C)s1,n,n,u,u,n,n
O=C1CCC(C(=O)OCc2nnc(-c3ccccc3)o2)=NN1,x,n,n,n,x,u
CCc1nnc2c(NCc3ccccc3OC)nc3ccccc3n12,x,x,n,x,x,x
O=C(Nc1ccncc1)C1CCN(S(=O)(=O)c2c(Cl)cccc2Cl)CC1,x,n,n,n,x,n
SMILES,KinaseGlo FLuc,Rab9 prom act,FLuc counter,NPC1 promoter act,SMN2 splice up,ELG1 genotox
CC1Cc2ccccc2N1c1ncnc2nc[nH]c12 (stereo not given),n,n,21µM,n,n,n
COc1cccc(CNC(=O)CSc2ncc(S(=O)(=O)c3ccc(Br)cc3)c(=O)[nH]2)c1,x,x,u,x,n,x
COc1ccc(NC2=Nc3ccccc3CC2)cc1,n,1.58µM,10.7µM,2.82µM,12.6µM,4.47µM
CCCC(=O)c1ccc(N2CCC(C)CC2)c(F)c1,n,n,9.5µM,n,u,u
Oc1c(CN2CCN(c3ccccn3)CC2)cc(Cl)c2cccnc12,n,n,n,n,n,7.3µM
N/C(=N\OC(=O)Cc1cccc2ccccc12)c1ccccn1,n,n,u,n,n,u
CC1(CCc2ccccc2)NC(=O)N(CC(=O)Nc2ccc3c(c2)OCCO3)C1=O (stereo not given),n,n,n,n,n,n
Cc1sc2nc(CN3CCOCC3)nc(NS(=O)(=O)c3cc(Cl)ccc3Cl)c2c1C,x,n,n,n,x,n
CCCCCNC(=O)c1ccc2c(c1)ncn2-c1cccc(C)c1,x,x,n,x,x,x
O=C(NCc1ccccc1)c1c[nH]c2cc3c(cc2c1=O)OCCO3,n,2.51µM,2.39µM,3.16µM,12.6µM,u
